Common to all, as to experiment: PBM binding z-score (relative to random genomic background probes); higher = stronger binding; sequences stand for … in GC…GCGATTGACAGCGTAGAATGAAGG
In assay [1] the test system is FXR:RXRa (NR concentration 270 nM, RXRa partner concentration 90 nM). Put shortly: (§1)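 On custom Agilent 4×180K arrays, double-stranded probes with 34-nt variable regions carried direct-repeat seeds, single-nucleotide variants, half-site ablations or random human genomic background. Ligand-free nuclear receptor dimers were applied for 1 h, and binding was read with antibodies against each partner (one per run). Binding z-scores come from regression-normalized fluorescence, with the random background probes as reference.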

In assay [2] the test system is LXRa:RXRa (NR concentration 270 nM, RXRa partner concentration 90 nM). Put shortly: as §1
In assay [3] the test system is LXRa homodimer (NR concentration 270 nM). Put shortly:
as §1

Assay [4] deals with LXRb:RXRa (NR concentration 270 nM, RXRa partner concentration 90 nM). Put shortly: as §1
For assay [5], the system named is LXRb homodimer (NR concentration 270 nM). In short, it runs like this:
as §1

The test system of assay [6] is PPARa:RXRa (NR concentration 270 nM, RXRa partner concentration 90 nM). Put shortly: as §1
Assay [7] concerns PPARg:RXRa (NR concentration 180 nM, RXRa partner concentration 90 nM). In short, it runs like this:
as §1

Assay [8] deals with PPARg:RXRa 270nM:90nM, anti-RXR (NR concentration 270 nM, RXRa partner concentration 90 nM). In short, it runs like this:
as §1

The subject of assay [9] is PPARg:RXRa 30nM:10nM, anti-RXR (NR concentration 30 nM, RXRa partner concentration 10 nM). In short, it runs like this:
as §1

Assay [10] concerns PPARg:RXRa 90nM:30nM, anti-RXR (NR concentration 90 nM, RXRa partner concentration 30 nM). In short, it runs like this: as §1
For assay [11], the system named is PPARg:RXRa DBDmut IVT, anti-RXR (DBD mutation: RXRa K156A/R161A, NR concentration 270 nM, RXRa partner concentration 90 nM). Put shortly: as §1
For assay [12], the system named is PPARg:RXRa IVT, anti-PPARg (NR concentration 270 nM, RXRa partner concentration 90 nM). Put shortly: as §1
The test system of assay [13] is PPARg DBDmut:RXRa IVT, anti-PPARg (DBD mutation: PPARg1 K132A/R137A, NR concentration 270 nM, RXRa partner concentration 90 nM). In short, it runs like this:
as §1

In assay [14] the test system is PPARg DBDmut IVT, anti-PPARg (DBD mutation: PPARg1 K132A/R137A, NR concentration 270 nM). Put shortly: as §1
In assay [15] the test system is PPARg homodimer (NR concentration 180 nM). Put shortly: as §1
Assay [16] concerns PXR:RXRa (NR concentration 270 nM, RXRa partner concentration 90 nM). In short, it runs like this:
as §1

The test system of assay [17] is PXR homodimer (NR concentration 270 nM). In short, it runs like this: as §1
Assay [18] deals with RARa:RXR (NR concentration 270 nM, RXRa partner concentration 90 nM). Put shortly: as §1
For assay [19], the system named is RARa homodimer (NR concentration 270 nM). In short, it runs like this: as §1
The test system of assay [20] is RARb:RXRa (NR concentration 270 nM, RXRa partner concentration 90 nM). Put shortly:
as §1

Turning to TCTCGGAGGACACGAAAGGCCAGAGCTCGACATC, the PBM binding z-score in [1] was 0.554; in assay [2], -0.137; in assay [3], -0.548; in assay [4], -0.341; in assay [5] it was -1.2; in assay [6], 0.0543. Also, the PBM binding z-score in assay [7] was 0.264; in assay [8] it was 0.908; in assay [9], 1.86; in assay [10], 1.56; in assay [11], 1.19; in assay [12], -0.0515. The PBM binding z-score in [13] was -0.613; in assay [14], -0.159; in [15], -0.541; in assay [16] it was -0.141; in assay [17] it was -0.472; in assay [18], 0.327. The PBM binding z-score in assay [19] is -0.569; in [20], 1.82.

CGAACTAGGTCAAGGACAATGAATCTCCGCACGC: the PBM binding z-score in assay [1] was 3.47; in [2], 2.4; in [3], 0.0804; in assay [4], 1.37; in assay [5], -0.174; in [6], 4.72. Also, the PBM binding z-score worked out at 7.83 in assay [7]; 6.69 in assay [8]; 4.46 in assay [9]; 6.15 in assay [10]; 8.3 in assay [11]; 8.44 in assay [12]. The PBM binding z-score in assay [13] came to 2.51; in [14], 1.02; in assay [15], 2.03; in assay [16], 1.31; in [17] it was 0.478; in assay [18], 1.99. For the same sequence, the PBM binding z-score in assay [19] is -0.186; in assay [20], 3.99.

Consider TCTGCTAGGACAGTTGGTCAGCTAACGAGCTGCC, for which the PBM binding z-score in [1] is -0.435; in [2], -0.527; in [3], -0.541; in assay [4], -0.91; in assay [5], -0.315; in assay [6], -0.722. Moreover, the PBM binding z-score in assay [7] is -0.522; in [8], -0.161; in assay [9], 0.654; in assay [10] it was 0.296; in [11], 0.464; in assay [12], 0.0709. In addition, the PBM binding z-score is -0.543 in assay [13]; -0.756 in assay [14]; -1.29 in assay [15]; -0.745 in assay [16]; -1.05 in assay [17]; -0.557 in [18]. In addition, the PBM binding z-score in [19] is -1.03; in assay [20] it was 0.346.

With CTCGAAAGCTCGGTTGAGGTGAGTATACGGATAA, the PBM binding z-score in [1] is -0.222; in assay [2], -0.554; in assay [3], -0.444; in assay [4], -0.393; in assay [5], -0.608; in assay [6] it was -0.294. Besides, the PBM binding z-score in assay [7] was -0.189; in assay [8] it was -0.312; in [9], -0.328; in [10] it was -0.403; in [11], -0.672; in assay [12] it was -0.193. Further, the PBM binding z-score in assay [13] was -0.22; in assay [14] it was -0.607; in assay [15], -0.84; in assay [16], -0.305; in assay [17] it was -0.679; in assay [18] it was 0.034. Besides, the values for the PBM binding z-score in assay [19] and in assay [20] were -0.648 and -0.166, respectively.

With ATATGTAGGTTAGCTGGGGTCATACAGACTAGGC, the PBM binding z-score in [1] was 5.27; in assay [2], 5.79; in assay [3] it was 2.45; in assay [4], 4.74; in assay [5], 0.852; in assay [6], 5.2. Also, the PBM binding z-score was found to be 6 in assay [7]; 5.38 in assay [8]; 2.74 in assay [9]; 4.94 in [10]; 6.97 in [11]; 6.06 in [12]. For the same sequence, the PBM binding z-score was found to be 1.52 in assay [13]; 1.48 in assay [14]; 2.67 in assay [15]; 6.28 in assay [16]; 3.07 in assay [17]; 5.89 in assay [18]. Further, the PBM binding z-score in [19] is 1.68; in [20], 3.13.

As for CATTACGGGTCACGAGGTTATAGCACGACGAGCG, the PBM binding z-score in assay [1] amounted to 7.14; in assay [2], 6.04; in [3] it was 2.06; in [4] it was 4.56; in assay [5], 1; in assay [6], 6.33. Moreover, the PBM binding z-score in assay [7] stood at 8.49; in [8] it was 7.3; in assay [9], 4.45; in [10] it was 6.59; in assay [11] it was 5.61; in assay [12] it was 5.99. For the same sequence, the PBM binding z-score in assay [13] came out at 1.73; in assay [14], 1.78; in assay [15], 4.62; in [16] it was 4.8; in [17] it was 0.703; in [18], 6.52. For the same sequence, the PBM binding z-score in [19] came to 1.04; in [20], 4.68.

With CGAACTAGGTCAGAACAGCACAGTGAAGGATGAT, the PBM binding z-score was 0.904 in [1]; 0.613 in assay [2]; -0.229 in assay [3]; 0.425 in assay [4]; -0.2 in assay [5]; 3.25 in assay [6]. The PBM binding z-score in assay [7] was determined as 5.34; in [8] it was 4.59; in assay [9], 1.73; in [10] it was 3.54; in assay [11] it was 7.06; in [12], 7. For the same sequence, the PBM binding z-score in assay [13] is 0.891; in assay [14], 0.278; in [15], 0.531; in assay [16], 0.247; in assay [17] it was -0.0288; in [18] it was 0.419. The PBM binding z-score in assay [19] stood at 0.0797; in assay [20] it was 2.92.

The record behind these values is the supplement of paper PMC6555819.
